# Screening results: PubChem, National Center for Advancing Translational Sciences (NCATS)
# NPSR antagonist: qHTS Assay for Antagonists of the Neuropeptide S Receptor: cAMP Signal Transduction | AID 1461, 2008 | CHO-NPSR cells, cAMP TR-FRET, antagonist mode | actives 1% (n = 220,000) | Potency, µM (titrated, usually from 38.3 µM), for the others: at the top dose activity change, negative = inhibition, most hits filed as inhibitors | Q6W5P4; active = well fitted curve in the direction sought with a large enough effect; inconclusive = small, poorly fitted or top-dose-only effect, or another doubt; inactive = no such curve, though single readings can be large; an effect the other way counts as inactive or inconclusive; note: potency is the fitted concentration of half-maximal effect; nearly all actives have a fitted effect of over 50% in size
# Target sequence (Q6W5P4 whole entry, looked up): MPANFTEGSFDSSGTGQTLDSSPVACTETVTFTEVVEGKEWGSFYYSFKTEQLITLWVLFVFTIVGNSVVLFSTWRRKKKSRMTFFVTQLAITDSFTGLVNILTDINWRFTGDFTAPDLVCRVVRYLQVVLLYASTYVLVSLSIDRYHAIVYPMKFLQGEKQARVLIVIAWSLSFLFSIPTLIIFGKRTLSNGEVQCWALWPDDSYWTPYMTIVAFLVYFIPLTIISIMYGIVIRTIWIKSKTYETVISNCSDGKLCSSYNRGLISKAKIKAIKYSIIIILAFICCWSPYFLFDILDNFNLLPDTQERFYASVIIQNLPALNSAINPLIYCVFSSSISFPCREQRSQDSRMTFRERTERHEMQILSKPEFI
# FBPA coupling cs: qHTS Assay for Inhibitors of Fructose-1,6-bisphosphate Aldolase from Giardia Lamblia: Coupling assay counterscreen; coupling enzyme system counterscreen, AmpLite Red fluorescence; activity change, negative = inhibition, % at 58.2 µM, hits read low; actives 0.67% (n = 290,000); in the data active = activity change below about -30%
#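 Compounds tested against the coupling enzymes alone at 57.5 uM final; readout was AmpLite Red fluorescence (525/598 nm) after 20 min at RT.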
# KDM4E inh: qHTS Assay for Inhibitors of Human Jumonji Domain Containing 2E (JMJD2E); actives 1.6% (n = 230,000); Lysine-specific demethylase 4E (Homo sapiens), B2RXH2; Potency, µM (doses to about 57.1 µM), for inactives: top-dose activity change, negative = inhibition, usual class: inhibitors; JMJD2E catalytic domain, FDH-coupled NADH fluorescence (FDH is formaldehyde dehydrogenase);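 note: potency is the fitted concentration of half-maximal effect; 0% = wells with enzyme and -100% = buffer wells without enzyme; nearly all actives have a fitted effect of over 50% in size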
# ALDH1A1 block: qHTS Assay for Inhibitors of Aldehyde Dehydrogenase 1 (ALDH1A1) | Aldehyde dehydrogenase 1A1 (Homo sapiens), P00352 | Purified ALDH1A1, NADH fluorescence, propionaldehyde substrate | Potency, µM (series often up to 75.3 µM), for the others: top-dose activity, negative = inhibition, hits mostly inhibitors | actives 7.3% (n = 220,000) | AID 1030, 2008;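 note: potency is the fitted concentration of half-maximal effect; plate controls were no enzyme wells and a reference inhibitor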
# Sfp inh: qHTS Assay for Inhibitors of Bacillus subtilis Sfp phosphopantetheinyl transferase (PPTase); Biochemical Sfp PPTase activity, qHTS; Potency, µM, for the others: largest response in the series, negative = inhibition, usual class: inhibitors; actives 3.5% (n = 310,000); AID 1490, 2009; active = well fitted curve in the direction sought with a large enough effect; inconclusive = small, poorly fitted or top-dose-only effect, or another doubt; inactive = no such curve, though single readings can be large; an effect the other way counts as inactive or inconclusive;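 note: the enzyme is Sfp with the accession as filed and its product quenches rhodamine fluorescence; potency is the fitted concentration of half-maximal effect; 0% = enzyme reaction without inhibitor and -100% = no enzyme wells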
#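 Sfp 15 nM + cpd, 15 min RT; start w/ rhodamine-CoA 5 uM, BHQ-2-YbbR 12.5 uM (final); 50 mM Hepes pH 7.6, 10 mM MgCl2, 0.01% NP-40, 0.01% BSA; read 525/598 nm at 0 and 30 min.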
# GoLoco inh red: qHTS Assay for Inhibitors of RGS12 GoLoco Motif Activity (Red Fluorophore); Guanine nucleotide-binding protein G(i) subunit alpha-1 (Homo sapiens), P63096; Gai1:RGS12 GoLoco peptide FP, rhodamine, 10 min; Potency, µM (series often up to 61.6 µM), for the others: at the highest dose activity, negative = inhibition, usual class: inhibitors; actives 0.44% (n = 230,000); active = well fitted inhibition curve with a large enough effect, not every such curve was filed as active; inactive = no such curve, though single readings can be large or run the other way; note: potency is the fitted concentration of half-maximal effect; nearly all actives have a fitted effect of over 30% in size
# Target sequence (P63096 whole entry, looked up): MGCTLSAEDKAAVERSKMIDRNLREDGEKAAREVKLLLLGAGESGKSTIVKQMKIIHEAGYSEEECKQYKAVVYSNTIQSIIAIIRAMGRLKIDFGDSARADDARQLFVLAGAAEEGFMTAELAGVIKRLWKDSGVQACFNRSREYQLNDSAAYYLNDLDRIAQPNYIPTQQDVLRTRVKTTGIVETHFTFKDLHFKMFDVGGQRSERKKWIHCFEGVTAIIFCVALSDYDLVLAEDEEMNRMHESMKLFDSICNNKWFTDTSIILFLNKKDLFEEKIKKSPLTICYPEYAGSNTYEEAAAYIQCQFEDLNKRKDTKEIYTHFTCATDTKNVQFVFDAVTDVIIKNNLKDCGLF
# Starred values were filed as active, the others as inactive; ? = inconclusive; . = no result given; [ ] = another dose, or the depositor's remark. Sampled rows, rich in hits. Any-hit rate of the full collection: about 8.5%. Unless noted, calls come from the whole dose curve; as a rule, active = well fitted inhibition curve with a large enough effect (not every such curve was filed as active); inconclusive = small, poorly fitted or top-dose-only effect, or another doubt; inactive = no such curve, though single readings can be large or run the other way. Unless noted, % is set by controls: 0 for no effect and ±100 for the full control effect.
SMILES,NPSR antagonist,FBPA coupling cs,KDM4E inh,ALDH1A1 block,Sfp inh,GoLoco inh red
Cc1ccc(CN2CCN(c3ccccn3)CC2)s1,0.8%[46.1 µM],-8.9,?,-7.2%,56.2µM*,-2.1%
Cc1ccc(C(=O)NCC(=O)Nc2ccccc2C(F)(F)F)cc1,21.7%,1.7,0.6%,19.7%,18.6%,-1.3%
CN(C)CCCCNC(=O)c1ccc(-n2c(=O)c(=O)[nH]c3ccccc32)cc1,.,.,.,6.1%,.,.
COc1ccc(/C=C2\SC(=S)NC2=O)cc1OS(=O)(=O)c1ccc(NC(C)=O)cc1,-42.1%,-1.0,-3.4%,0.708µM*,-11.4%,6.2%
Cc1cccc(C)c1NC(=O)CSCC(=O)c1ccc(O)c(O)c1,-9.5%[46.1 µM],3.4,28.2µM*,5.9%,?,7.2%
C=CCn1c(-c2ccc(OC)cc2)csc1=Nc1c(C)n(C)n(-c2ccccc2)c1=O,-23.2%[46.1 µM],9.2,-2.3%,13.1%,-3.6%,4.3%
CSc1nnc2c3ccccc3n(CCc3ccccc3)c2n1,?,-13.3,-15.2%,8.91µM*,?,-7.3%
COc1ccc(/C=C(/NC(=O)c2ccco2)C(=O)Nc2ccc(C(=O)O)cc2)cc1,.,-1.6,.,.,17.7%,.
Cc1cccc([N+](=O)[O-])c1C,.,.,.,-4.8%,.,1.9%
COCc1cc(C)nc(SCC[N+](C)(C)CC(=O)Nc2cccc(C(F)(F)F)c2)c1C#N,-59.5%,3.4,?,11.2µM*,22.9%,15.5%
COc1ccc(-n2c(NC(=O)c3ccco3)c(C#N)c3nc4ccccc4nc32)cc1,-6.0%[46.1 µM],-51.9*,3.1%,?,35.5µM*,43.9%
Cc1ccc(C(=O)Oc2oc(-c3ccco3)nc2C=Nc2ccc(Cl)cc2)cc1,-28.9%[46.1 µM],-2.8,-3.8%,?,?,5.4%
CC(=O)Nc1sc2c(c1C#N)CCCCC2,2.7%[46.1 µM],-1.1,4.3%,?,-5.6%,-19.8%
COc1cccc(/C=N/NC(=O)CSc2ccccc2C)c1O,1.7%,2.0,28.2µM*,18.5%,18.6%,2.9%
O=C(CCl)c1ccc2[nH]c(=O)oc2c1,-13.3%,6.9,?,0.282µM*,-14.7%,5.4%
O=C(CCN1C(=O)C2C3C=CC(C3)C2C1=O)NCCc1ccccc1 (stereo not given),-1.5%[46.1 µM],5.0,6.2%,?,-0.7%,7.8%
CC(C(c1cccs1)c1c(N)n(C)c(=O)n(C)c1=O)[N+](=O)[O-] (stereo not given),6.5%,2.5,2.8%,.,4.7%,6.2%
COc1c(C)cc(C(=O)C2CCCN(C(=O)/C=C/c3ccccn3)C2)cc1C (stereo not given),13.1%,-2.7,5.7%,14.1µM*,20.1%,7.5%
COc1ccccc1CNC(=O)C(C)NS(=O)(=O)c1ccc(Br)cc1 (stereo not given),-5.9%[46.1 µM],2.5,11.3%,28.2µM*,11.9%,-6.3%
O=C(O)c1ccc(/C=N/Nc2ncc(C(F)(F)F)cc2Cl)cc1,-8.7%,-0.9,-12.3%,0.5%,28.2µM*,-7.2%
CCC(NC(=O)NNC(N)=S)(C(F)(F)F)C(F)(F)F,19.2%,2.1,-3.3%,.,44.7µM*,-5.3%
CCn1c(SCC(=O)Nc2cc(Cl)ccc2OC)nnc1C1CC1,.,-5.9,.,.,10.7%,.
CCn1c(=O)c(CCC(=O)NCC2CCCO2)c(C)c2c(C)nn(-c3ccccc3)c21 (stereo not given),.,.,.,.,-0.5%,.
COc1ccc(OC)c(Nc2nc(C3CC3)nc3c2nnn3Cc2ccccc2)c1,-26.1%[46.1 µM],.,?,?,6.4%,9.3%
Cc1ccc2cc3cc(C(=O)N4CC(C)CC(C)C4)oc3nc2c1 (stereo not given),?,-5.1,-0.8%,25.1µM*,-13.0%,10.3%
SMILES,NPSR antagonist,FBPA coupling cs,KDM4E inh,ALDH1A1 block,Sfp inh,GoLoco inh red
O=C(NC1CCCc2ccccc21)C1CCN(S(=O)(=O)N2CCCCCC2)CC1 (stereo not given),-17.6%[46.1 µM],-2.3,-11.8%,4.47µM*,-0.7%,6.8%
CCc1nnc(NC(=O)c2nc(S(=O)(=O)Cc3ccc(C)cc3)ncc2Cl)s1,.,.,.,.,-17.8%,.
CCc1cc2cc3c(cc2nc1SCC(=O)Nc1nccs1)OCO3,10µM*,1.9,3.6%,2.6%,?,18.1%
O=C(O)CSCC(=O)c1ccccc1,26.8%[46.1 µM],2.0,-1.7%,14.1µM*,-18.3%,-8.8%
Cc1ccc(S(=O)(=O)/N=S(\C)CC2CC2(Cl)Cl)cc1 (stereo not given),8.5%[46.1 µM],-4.2,-4.3%,10µM*,9.1%,-9.4%
NC(=O)c1ccc(Oc2ccc3c(c2)CCC3)c([N+](=O)[O-])c1,.,-1.3,.,.,-3.4%,.
O=C(Nc1c2c(nn1-c1ccc(F)cc1)CS(=O)C2)c1ccc(Br)o1 (stereo not given),.,.,.,.,12.2%,.
COc1ccc(NC(=O)N2c3ccc(OC)cc3C(C)=CC2(C)C)cc1,-2.3%,-36.3*,?,?,20µM*,-1.6%
CNC(=S)N1CCN(c2nc(-c3cccc(OC)c3)cs2)CC1,.,0.5,.,.,10.8%,.
Cc1cc(C)c2nc(-c3ccccn3)cc(C(=O)Nc3ccc(S(=O)(=O)Nc4cc(C)on4)cc3)c2c1,10µM*,.,?,?,?,51.5%
COC(=O)c1cc2c(-c3ccccc3)c(C)c3ccccn3c-2c1C(=O)OC,?,-6.6,0.4%,20µM*,-13.4%,37.0%
Cc1ccc(NC(=S)Nc2ccc(S(=O)(=O)Nc3ncccn3)cc2)cc1Cl,-2.6%,0.5,-6.2%,?,1.5%,7.2%
CCOc1ccc(CC(=O)C2C(=O)CC(C)(C)CC2=O)cc1OCC,-0.4%[46.1 µM],0.6,?,7.94µM*,?,0.2%
O=C(Cc1nc(-c2ccc(Br)s2)cs1)NCCN1CCOCC1,-9.0%[46.1 µM],-4.4,-0.2%,-1.9%,50.1µM*,85.6%
Cc1ccc(OCC(O)C(C)NC(C)C)c2c1CCC2 (stereo not given),?,.,-2.2%,-13.2%,14.1%,10.8%
COc1cccc(CN2CCNC(=O)C2CC(=O)N(C)C2CCOCC2)c1OC (stereo not given),.,.,.,.,1.1%,.
O=C(c1ccco1)N1CCC2(CCN(Cc3ccncc3)CC2)CC1,.,-1.5,.,?,10.6%,-7.3%
Cc1ccc(S(=O)(=O)N2C(=O)CCC2C(=O)O/N=C(\N)c2ccc([N+](=O)[O-])cc2)cc1 (stereo not given),.,.,.,.,11.2%,.
COc1cccc(/C=N/NC(=O)c2cc3c(OC)ccc(OC)c3[nH]2)c1O,.,0.6,.,.,11.9%,.
CC(C)Oc1cccc(C2NC(=O)c3ccccc3O2)c1 (stereo not given),.,-3.8,.,.,9.5%,.
